Test results published in ChEMBL document CHEMBL3988442, “University of Dundee, Small-Polar-MMV Screening Library” (2021).
For some assays here: Entries with a potency or affinity are not part of this list.

Assays:
Set-up in all cases: scale not given: direction of the effect not stated beside the values
[1] = target: Protein translocase subunit SecA (Escherichia coli (strain K12)) (UniProt P10408); assay: Assay to Identify E. coli SecA ATPase Inhibitors; assay type: functional; details: 30 µM
[2] = target: T1, Ubiquitin-activating enzyme e1, putative (Leishmania donovani (strain BPK282A1)) (UniProt E9BSI1); assay: Leishmania donovani Ubiquitin Activating Enzyme (LdE1); assay type: functional; details: 30 µM
T1 sequence (whole entry): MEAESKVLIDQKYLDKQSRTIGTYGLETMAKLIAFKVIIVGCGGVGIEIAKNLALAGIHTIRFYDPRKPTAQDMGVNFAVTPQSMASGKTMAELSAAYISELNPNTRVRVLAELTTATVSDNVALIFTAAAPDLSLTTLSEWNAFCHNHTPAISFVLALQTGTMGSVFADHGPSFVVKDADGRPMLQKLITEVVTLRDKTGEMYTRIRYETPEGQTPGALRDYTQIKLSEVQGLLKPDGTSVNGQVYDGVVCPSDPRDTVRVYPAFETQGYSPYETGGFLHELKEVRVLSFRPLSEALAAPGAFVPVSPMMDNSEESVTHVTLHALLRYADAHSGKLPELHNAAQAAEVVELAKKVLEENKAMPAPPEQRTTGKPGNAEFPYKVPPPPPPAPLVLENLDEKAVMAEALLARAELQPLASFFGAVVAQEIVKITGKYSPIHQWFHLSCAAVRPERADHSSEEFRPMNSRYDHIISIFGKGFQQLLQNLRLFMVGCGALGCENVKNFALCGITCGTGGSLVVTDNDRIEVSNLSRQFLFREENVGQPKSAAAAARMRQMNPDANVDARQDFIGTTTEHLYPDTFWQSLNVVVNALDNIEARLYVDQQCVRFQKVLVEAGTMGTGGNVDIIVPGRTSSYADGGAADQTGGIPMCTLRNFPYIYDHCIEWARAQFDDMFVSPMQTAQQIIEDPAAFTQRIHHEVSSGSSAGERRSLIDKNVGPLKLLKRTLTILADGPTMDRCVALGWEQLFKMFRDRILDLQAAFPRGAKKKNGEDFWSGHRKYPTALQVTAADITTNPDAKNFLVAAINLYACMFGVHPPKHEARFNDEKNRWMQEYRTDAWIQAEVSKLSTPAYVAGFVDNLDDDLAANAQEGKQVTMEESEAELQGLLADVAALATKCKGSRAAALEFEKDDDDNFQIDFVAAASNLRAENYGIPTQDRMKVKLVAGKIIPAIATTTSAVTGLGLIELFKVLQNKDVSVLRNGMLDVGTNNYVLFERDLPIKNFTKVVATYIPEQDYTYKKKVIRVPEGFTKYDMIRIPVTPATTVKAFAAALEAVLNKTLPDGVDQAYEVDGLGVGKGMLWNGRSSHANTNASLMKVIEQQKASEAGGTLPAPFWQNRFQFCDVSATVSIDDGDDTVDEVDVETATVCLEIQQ

[3] = target: AMP-activated protein kinase, AMPK (Homo sapiens) (UniProt P54646+O43741+P54619+Q9UGJ0+Q9Y478+Q13131+Q9UGI9); assay: AMP-dependent Kinase enzyme assay. An in vitro enzyme assay that detects ADP turnover that is directly proportional to AMPK activity. This uses naive AMPK that is activated during the assay with MK-8722; assay type: functional; details: 30 µM
[4] = target: Sialic acid-binding Ig-like lectin 9 (Homo sapiens) (UniProt Q9Y336); assay: Hs-Siglec9 ALPHAscreen SOP 20170721; details: 10 µM
Sialic acid-binding Ig-like lectin 9 (Homo sapiens), sequence (Q9Y336 whole entry): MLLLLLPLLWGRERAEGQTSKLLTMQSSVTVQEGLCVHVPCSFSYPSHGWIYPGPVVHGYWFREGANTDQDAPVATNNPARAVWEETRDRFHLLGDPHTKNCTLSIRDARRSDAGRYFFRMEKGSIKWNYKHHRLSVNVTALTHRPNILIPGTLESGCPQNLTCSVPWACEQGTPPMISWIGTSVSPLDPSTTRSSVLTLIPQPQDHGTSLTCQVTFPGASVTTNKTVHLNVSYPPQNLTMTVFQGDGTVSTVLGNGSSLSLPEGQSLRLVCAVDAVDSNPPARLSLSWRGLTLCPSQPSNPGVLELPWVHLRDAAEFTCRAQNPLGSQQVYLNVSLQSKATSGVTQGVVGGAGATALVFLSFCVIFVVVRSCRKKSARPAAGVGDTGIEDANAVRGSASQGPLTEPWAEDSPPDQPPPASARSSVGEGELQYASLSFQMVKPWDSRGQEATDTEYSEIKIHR

Trypanosoma cruzi = assay: Trypanosoma cruzi phosphomannomutase and mannose-1-phosphate guanylyltransferase assay; assay type: functional; details: 10 µM
[5] = target: T2, Arginase-2, mitochondrial (Homo sapiens) (UniProt P78540); assay: in vitro enzyme assay to detect the production of urea directly proportional to the activity of Arginase II; assay type: functional; details: 33.3 µM; also: in the data most compounds retested in dose-response had high values
T2 sequence (whole entry): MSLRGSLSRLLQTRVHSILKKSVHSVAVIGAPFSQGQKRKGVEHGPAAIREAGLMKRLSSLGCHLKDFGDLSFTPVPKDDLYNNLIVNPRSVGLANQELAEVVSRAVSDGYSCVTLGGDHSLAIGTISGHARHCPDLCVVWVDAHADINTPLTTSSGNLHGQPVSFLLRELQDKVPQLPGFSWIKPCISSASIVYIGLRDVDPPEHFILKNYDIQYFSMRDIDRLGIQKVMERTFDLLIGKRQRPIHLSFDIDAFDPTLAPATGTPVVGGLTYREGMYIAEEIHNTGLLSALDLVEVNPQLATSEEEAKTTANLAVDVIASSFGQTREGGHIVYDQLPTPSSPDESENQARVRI

[6] = target: T3, Proteasome subunit beta (Trypanosoma cruzi) (UniProt O96673); assay: Trypanosoma cruzi proteasome chymotrypsin-like activity (TcProtChymo) assay.; also: in the data most compounds retested in dose-response had high values; assay type: functional; details: 9.37 µM
T3 sequence (whole entry): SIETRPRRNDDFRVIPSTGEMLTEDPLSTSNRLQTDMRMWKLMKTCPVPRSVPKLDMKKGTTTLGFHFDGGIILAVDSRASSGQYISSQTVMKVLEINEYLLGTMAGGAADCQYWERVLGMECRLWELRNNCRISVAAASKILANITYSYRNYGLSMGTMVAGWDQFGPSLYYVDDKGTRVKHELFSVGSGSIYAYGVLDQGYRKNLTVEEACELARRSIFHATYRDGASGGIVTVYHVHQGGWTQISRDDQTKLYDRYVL

Homo sapiens = species: Homo sapiens; assay: To identify inhibition of the IFN signalling (Jak-Stat) pathway via expression of an eGFP reporter gene under the control of an IFN-stimulated response element (ISRE) containing MxA promoter.; assay type: functional; details: 30 µM
[7] = target: T4, Tyrosyl-tRNA synthetase, putative (Trypanosoma cruzi (strain CL Brener)) (UniProt Q4DSP6); assay: Trypanosoma cruzi tyrosyl tRNA synthetase (TcYRS) _High Tyrosine SOP; assay type: functional; details: 30 µM; also: in the data most compounds retested in dose-response had high values
T4 sequence (whole entry): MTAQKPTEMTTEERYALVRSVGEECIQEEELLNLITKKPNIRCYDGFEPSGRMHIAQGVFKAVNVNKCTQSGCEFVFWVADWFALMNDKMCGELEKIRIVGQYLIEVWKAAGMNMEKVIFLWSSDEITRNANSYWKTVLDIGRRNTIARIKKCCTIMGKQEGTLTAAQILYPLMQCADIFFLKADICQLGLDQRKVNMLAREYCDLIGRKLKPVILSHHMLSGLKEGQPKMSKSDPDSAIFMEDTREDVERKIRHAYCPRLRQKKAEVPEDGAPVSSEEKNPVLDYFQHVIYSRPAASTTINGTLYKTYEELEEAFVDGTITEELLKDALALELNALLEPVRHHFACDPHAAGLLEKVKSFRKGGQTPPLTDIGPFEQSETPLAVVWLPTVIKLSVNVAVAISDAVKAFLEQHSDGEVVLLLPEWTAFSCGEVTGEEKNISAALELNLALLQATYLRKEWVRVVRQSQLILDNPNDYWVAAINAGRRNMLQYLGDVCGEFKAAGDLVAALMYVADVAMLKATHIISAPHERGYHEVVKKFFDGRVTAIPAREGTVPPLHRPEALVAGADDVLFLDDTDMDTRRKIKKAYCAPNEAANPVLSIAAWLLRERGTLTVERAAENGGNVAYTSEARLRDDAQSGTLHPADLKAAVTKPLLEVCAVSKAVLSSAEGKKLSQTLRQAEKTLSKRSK

[8] = target: T4, Tyrosyl-tRNA synthetase, putative (Trypanosoma cruzi (strain CL Brener)); assay: Trypanosoma cruzi tyrosyl tRNA synthetase (TcYRS) SOP; assay type: functional; details: 30 µM
[9] = target: Chromo domain-containing protein 1 (Saccharomyces cerevisiae (strain ATCC 204508 / S288c) (Baker's yeast)) (UniProt P32657); assay: ScCHD-1 Enzyme Inhibition Assay; assay type: functional; details: 30 µM; also: in the data most compounds retested in dose-response had high values
Chromo domain-containing protein 1 (Saccharomyces cerevisiae (strain ATCC 204508 / S288c) (Baker's yeast)), sequence (P32657 whole entry, the tested form may be a part): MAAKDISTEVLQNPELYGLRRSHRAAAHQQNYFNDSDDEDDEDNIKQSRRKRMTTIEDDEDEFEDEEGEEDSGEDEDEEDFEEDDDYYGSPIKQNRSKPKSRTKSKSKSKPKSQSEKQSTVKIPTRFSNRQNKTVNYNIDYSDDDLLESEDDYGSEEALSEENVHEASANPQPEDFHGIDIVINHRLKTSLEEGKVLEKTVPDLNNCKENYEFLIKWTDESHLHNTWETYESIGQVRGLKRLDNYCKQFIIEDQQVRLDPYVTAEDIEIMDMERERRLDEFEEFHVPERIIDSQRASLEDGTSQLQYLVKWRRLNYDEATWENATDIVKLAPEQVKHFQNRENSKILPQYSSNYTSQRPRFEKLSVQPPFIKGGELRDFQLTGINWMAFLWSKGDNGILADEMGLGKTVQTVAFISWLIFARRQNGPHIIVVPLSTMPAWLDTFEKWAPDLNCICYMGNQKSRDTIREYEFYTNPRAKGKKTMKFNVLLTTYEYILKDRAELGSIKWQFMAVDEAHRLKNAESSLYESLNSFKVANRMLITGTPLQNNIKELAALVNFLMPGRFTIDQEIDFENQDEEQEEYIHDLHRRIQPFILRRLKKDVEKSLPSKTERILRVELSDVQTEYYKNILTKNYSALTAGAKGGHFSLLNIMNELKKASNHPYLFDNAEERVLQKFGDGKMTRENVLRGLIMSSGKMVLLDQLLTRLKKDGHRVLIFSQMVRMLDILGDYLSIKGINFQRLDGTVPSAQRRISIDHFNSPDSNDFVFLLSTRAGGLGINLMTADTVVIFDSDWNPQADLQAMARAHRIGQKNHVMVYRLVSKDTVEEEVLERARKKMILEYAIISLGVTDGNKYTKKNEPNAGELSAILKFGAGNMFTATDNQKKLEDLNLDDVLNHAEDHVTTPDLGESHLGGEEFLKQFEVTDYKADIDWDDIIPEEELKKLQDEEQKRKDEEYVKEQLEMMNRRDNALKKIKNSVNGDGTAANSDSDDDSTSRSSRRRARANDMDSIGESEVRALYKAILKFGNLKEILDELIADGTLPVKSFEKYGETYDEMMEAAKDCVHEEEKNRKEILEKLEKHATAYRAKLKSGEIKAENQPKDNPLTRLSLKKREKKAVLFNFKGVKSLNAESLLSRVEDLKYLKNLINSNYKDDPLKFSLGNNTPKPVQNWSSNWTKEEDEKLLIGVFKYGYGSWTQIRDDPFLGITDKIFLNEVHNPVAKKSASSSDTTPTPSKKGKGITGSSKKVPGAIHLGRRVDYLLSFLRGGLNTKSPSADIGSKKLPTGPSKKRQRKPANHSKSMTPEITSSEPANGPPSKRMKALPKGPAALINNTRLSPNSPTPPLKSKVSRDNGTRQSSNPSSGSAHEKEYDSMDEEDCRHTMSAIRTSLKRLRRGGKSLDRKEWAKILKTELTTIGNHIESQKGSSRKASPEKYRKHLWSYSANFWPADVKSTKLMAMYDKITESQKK

Protein translocase subunit SecA (Escherichia coli (strain K12)), sequence (P10408 whole entry): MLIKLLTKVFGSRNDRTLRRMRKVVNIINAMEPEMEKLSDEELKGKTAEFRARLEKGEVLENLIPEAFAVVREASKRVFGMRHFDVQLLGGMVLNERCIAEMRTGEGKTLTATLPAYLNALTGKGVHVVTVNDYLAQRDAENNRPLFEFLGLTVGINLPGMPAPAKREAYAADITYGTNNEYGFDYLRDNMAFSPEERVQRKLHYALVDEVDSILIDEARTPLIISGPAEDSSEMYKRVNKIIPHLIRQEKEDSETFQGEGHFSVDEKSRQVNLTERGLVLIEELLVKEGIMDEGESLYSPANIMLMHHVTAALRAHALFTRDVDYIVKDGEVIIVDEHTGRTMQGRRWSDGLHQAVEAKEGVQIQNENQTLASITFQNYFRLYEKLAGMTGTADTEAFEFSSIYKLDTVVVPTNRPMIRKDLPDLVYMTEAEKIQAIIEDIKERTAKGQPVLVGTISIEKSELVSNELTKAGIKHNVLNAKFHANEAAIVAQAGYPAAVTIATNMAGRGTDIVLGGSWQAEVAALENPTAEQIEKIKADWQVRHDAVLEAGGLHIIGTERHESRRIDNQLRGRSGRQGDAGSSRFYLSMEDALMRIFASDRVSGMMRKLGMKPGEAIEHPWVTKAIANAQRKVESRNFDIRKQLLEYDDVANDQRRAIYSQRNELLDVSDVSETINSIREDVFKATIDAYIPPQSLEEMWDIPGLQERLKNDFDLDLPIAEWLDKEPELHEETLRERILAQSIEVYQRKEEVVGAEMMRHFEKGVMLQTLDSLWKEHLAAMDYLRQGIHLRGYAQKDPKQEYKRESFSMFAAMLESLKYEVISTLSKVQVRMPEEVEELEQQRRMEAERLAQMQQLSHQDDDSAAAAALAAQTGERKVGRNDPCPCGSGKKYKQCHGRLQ

SMILES | Percent Effect [1] | Percent Effect [2] | Percent Effect [3] | Percent Effect [4] | Percent Effect (Trypanosoma cruzi) | Percent Effect [5] | Percent Effect [6] | Percent Effect (Homo sapiens) | Percent Effect [7] | Percent Effect [8] | Percent Effect [9]
O=C(c1ccc(Cl)c(Cl)c1)N1CCCC(n2cncn2)C1 (configuration not stated) | -0.919% | 2.7% | -3.55% | 0.213% | -2.14% | 6.47% | -7% | 6.82% | 3.96% | 3.66% | 7.67%
CC(C)c1noc(C(C)N2CCN(CCN3CCCC3=O)CC2)n1 (configuration not stated) | -5.03% | 5.41% | -10% | 9.09% | -2.17% | 1.6% | -1.62% | 9.64% | 1.48% | 1.24% | 0.594%
OC1(CN2CCCC2)CCCN(Cc2ccc(F)cc2Cl)C1 (configuration not stated) | -2.56% | 0% | -4.18% | -3.78% | -7.5% | 3.12% | 12% | 5.3% | 3.83% | 11.1% | -3.94%
CC(NC(=O)c1cccs1)C(=O)NCc1cccnc1N1CCCCC1 (configuration not stated) | -5.05% | 15.6% | 4.11% | 3.01% | -3.93% | 0.712% | 9.46% | 10.2% | 1.94% | 7.32% | -4.16%
CCN1CCC(NC(=O)CN2CCCCC2Cn2cc(C)cn2)CC1 (configuration not stated) | 3.6% | 21.5% | 4.67% | -0.101% | -4.21% | -11.4% | 15.3% | 14.9% | 1.04% | -22.8% | -23.6%
Cc1nccc([C@@H]2C[C@@H]3CCN(S(C)(=O)=O)C[C@H]3O2)n1 | -4.82% | 8.11% | -5.02% | 10.6% | 7.14% | -0.744% | 7.64% | 6.16% | 8.6% | 13.6% | -3.19%
O=C(Cc1ccc2c(c1)OCCO2)N1CCCC(n2cccn2)C1 (configuration not stated) | 2.92% | 2.6% | 13.7% | -3.29% | 1.08% | 2.74% | 3.15% | 22.6% | -7.62% | -2.35% | -15%
O=C(COc1cccc2c1CCC2=O)NCc1ccccc1F | -2.77% | 13.2% | 2.6% | -2.18% | 4.58% | 11.8% | 9.49% | 11% | 3.19% | 10.4% | -2.42%
Cc1nc(C2(NCC(=O)NCCc3cccs3)CCCC2)no1 | -2.85% | 7.89% | -3.1% | 0.327% | -4.38% | -9.47% | 15.1% | 6.74% | 2.13% | 15.6% | -1.92%
Cc1ccccc1-c1cc(NC(=O)CC(C)C)n(CCO)n1 | -2.35% | 2.63% | -11.8% | 0.669% | -6.33% | 2.37% | 5.46% | 0.574% | 3.19% | 5.2% | -3.67%
CCOc1cccc(CNC(=O)NCC(O)c2cccc(F)c2)c1 (configuration not stated) | -5.26% | 16.2% | -2% | 22.6% | 5.75% | -6.01% | -1.44% | 29.2% | 7.39% | 23.5% | -11.2%
Cc1n[nH]c(C2CN(C(=O)c3ccco3)CCO2)n1 (configuration not stated) | -4.76% | 2.63% | 7.87% | 3.79% | 1.07% | 0% | 4.51% | 25.8% | 6.38% | 7.79% | -0.969%
O=C(c1ccc(Br)s1)N1CCN(Cc2ccc(OC(F)(F)F)cc2)CC1 | -0.131% | -13.7% | 41.1% | 2.45% | -3.72% | -1.82% | 19% | 8.24% | 1.07% | -2.5% | -11.7%
CN1CCN(C(=O)[C@H]2C[C@@H]3CCN(c4ncc(F)cn4)C[C@@H]3O2)CC1 | 1.76% | 8% | 10% | 14.4% | -2.51% | -53.2% | 10.3% | 7.21% | 0% | 17.5% | -8.06%
CN(C)S(=O)(=O)N1CCCC1CC(=O)c1cccs1 (configuration not stated) | 2.35% | 2.7% | -3.98% | 2.64% | 1.74% | 11.9% | -0.862% | 16.6% | -2.65% | 4.88% | -1.64%
CNc1nc2c(s1)C(c1c(F)cccc1Cl)CC(=O)N2 (configuration not stated) | -1.81% | 13.2% | -308% | 1.93% | 4.58% | -4.73% | 6.81% | -0.412% | 2.13% | 2.6% | 22.5%
Cc1ccc(OCCCNC(=O)NC(C)c2nncn2C)cc1 (configuration not stated) | -4.22% | 13% | 6.68% | -5.15% | 4.41% | 4.42% | 8% | -0.0367% | 7.62% | 18.8% | -17.6%
Cc1cccc(OCCNC(=O)CN2CCCC2Cn2cccn2)c1 (configuration not stated) | -2.54% | -5.26% | -4.16% | 6.34% | 4.95% | -4.32% | -0.931% | -9.42% | 5.42% | 11.1% | -3.56%
CCOc1cccc2c1OCC(C(=O)NS(=O)(=O)c1ccc(C)s1)=C2 | -4.93% | -8.11% | -7.07% | 7.91% | -1.98% | 4.01% | 9.01% | 5.57% | -9.36% | -18.5% | -1.03%
COCC(=O)N1CCC(c2nc3ccc(N4CCCC4)cn3n2)CC1 | -3.58% | 5.48% | -210% | 5.8% | -4.96% | 1.2% | 10% | -9.84% | 7.29% | 11.1% | -3.02%
O=C(NCCn1ccnc1)c1cccc(F)c1 | -1.92% | 18.4% | -6.48% | -8.53% | -4.39% | 0.36% | 9.56% | -11.5% | 5.42% | 13.6% | -6.88%
CCCc1noc(CCC(=O)N2CCCC2c2noc(C3CC3)n2)n1 (configuration not stated) | -5.01% | 10.1% | 1.8% | 21.9% | -0.85% | 1.52% | -1.56% | 12% | 1.48% | 1.27% | -2.93%
